This note sets out measurements from PubChem BioAssay (NCATS).

SMILES strings stand for the structures. Results filed as inconclusive are left out. The source made the active and inactive calls. Unless noted, calls follow the shape of the dose curve; as a rule, active = well fitted curve in the direction sought with a large enough effect; inconclusive = small, poorly fitted or top-dose-only effect, or another doubt; inactive = no such curve, though single readings can be large; an effect the other way counts as inactive or inconclusive.

Assay [1] is described as follows: P-glycoprotein substrates identified in KB-8-5-11 adenocarcinoma cell line, qHTS therapeutic library screen (AID 1346987). Also: series mostly up to about 44 µM; nearly all actives have a fitted effect of over 65% in size. Put shortly: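 In this qHTS, P-gp-rich KB-8-5-11 cells received library compounds across a concentration range. Viability was quantified by luminescence after 72 h at 37 degree C.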
On the technique in general: qHTS replaces the single test concentration by a dilution series.

Assay [2] can be described thus: Primary qHTS for inhibitors of nuclear receptor binding SET domain protein 2 (NSD2) in an isogenic RCH-ACV NSD2 p.E1099K mutant (9B) (AID 1645876). Also: potency is read from the fitted curve at half-maximal effect; nearly all actives have a fitted effect of over 70% in size.
Assay [3] in a line: Primary qHTS for inhibitors of nuclear receptor binding SET domain protein 2 (NSD2) in an RCH-ACV wild type WT cells (2C) (AID 1645877). Also: potency is read from the fitted curve at half-maximal effect; nearly all actives have a fitted effect of over 70% in size.
Assay [4] deals with Glutathione peroxidase 1 (Homo sapiens) (UniProt P07203). Nature of the assay: Primary qHTS Assay for Inhibitors of Recombinant Selenoprotein Glutathione Peroxidase 1 (GPX1) (AID 1845191). Also: nearly all actives have a fitted effect of over 65% in size. Put shortly: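 GPX1 10 nM, GR 100 nM, GSH 1 mM, NADPH 0.5 mM, CHP 0.5 mM (final). 30-min cpd preincubation, RT. Ex340/Em450 read t=0, t=15 min.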
Sequence of Glutathione peroxidase 1 (Homo sapiens) (P07203 whole entry, looked up): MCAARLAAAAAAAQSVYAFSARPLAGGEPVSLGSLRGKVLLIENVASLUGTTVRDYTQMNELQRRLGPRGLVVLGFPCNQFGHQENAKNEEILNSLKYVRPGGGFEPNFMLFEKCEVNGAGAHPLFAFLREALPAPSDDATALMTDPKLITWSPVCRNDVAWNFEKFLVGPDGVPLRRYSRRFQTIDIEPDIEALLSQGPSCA
Assay [5] can be described thus: qHTS drug screen for cell cycle checkpoint inhibitors in PARPi-resistant BRCA-mutant ovarian cancer cell lines. (AID 1963452; calls by dose curve). The conditions noted are these: PEO1/OlaR viability, CellTiter-Glo luminescence, 96 h, stronger effect = lower value. Put shortly: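 PEO1, PEO4 and PEO1/OlaR ovarian cancer cells, 600 per well, exposed 96 h at 37C to a dilution series. Viability read by CellTiter-Glo luminescence, normalized to DMSO and empty wells; activity summarized as Z-AUC.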

For the molecule `Cc1ccc(NC(=O)Nc2nnc(Sc3ncnc4cc(OCCCN5CCOCC5)ccc34)s2)cc1`, the Potency entry in assay [1] and in assay [4] was “inactive” throughout. Besides, the figures for the Potency in assay [2] and in assay [3] were 3.66 µM (active) and 5.17 µM (active), respectively. Further, the results for the Z-AUC in assay [5], in assay [5] (measured here: PEO1 parental Z-AUC) and in assay [5] (measured here: PEO4 Z-AUC) were -0.628 (inactive), 0.369 and 0.158, respectively.
